# Laboratory results from ChEMBL document CHEMBL3988442, “University of Dundee, Small-Polar-MMV Screening Library” (2021).
# Screen size: about 48,000 compounds; about 13,000 (27%) showed an effect of 50% or more. The list shows a part of the results.
# System: Wolbachia pipientis
# Assay: Anti-Wolbachia Cell-Based Screen
# Type: functional
# Parameters: scale not given: in the data most compounds retested in dose-response had high values
# Settings: 5 µM
row,Structure (SMILES),Percent Effect
1,O=C(c1cccc(S(=O)(=O)NC[C@@H]2C[C@H](F)CN2)c1)N1CCCCC1,0.137%
2,COCC1CN(C(=O)c2ccc(C)o2)Cc2nccn2C1 (configuration not stated),-22.35%
3,Cc1cccc(S(=O)(=O)NCC(C)N2CCN(C)CC2)c1Cl (configuration not stated),-7.911%
4,CNC(=O)COc1ccc(CNc2cncc(-n3cccn3)n2)cc1,94.6%
5,CCS(=O)(=O)N1CCC(n2nc(-c3cc(C)oc3C)ccc2=O)CC1,128.2%
6,COc1ccc(Br)cc1CN(C)C(C)c1nc(C(C)C)no1 (configuration not stated),18.35%
7,CC(=O)NC(C)C(=O)N(Cc1ccc(C)c(C)c1)C1CC1 (configuration not stated),-3.122%
8,O=C(O)C(F)(F)F.O=C([C@H]1C[C@H]2OCC[C@H]2N(C(=O)c2ccncc2)C1)N1CCCC1,-2.024%
9,O=S(=O)(NCCNc1ccc(-n2cccc2)nn1)c1ccccc1,-5.245%
10,CCN(CC)CCNc1c(-c2ccccc2)c(=O)c1=O,104.3%
11,O=C(NCCc1nnc[nH]1)Nc1cccc(SC(F)F)c1,-17.31%
12,CCOC1CCC2(CCN(C(=O)c3csnn3)CC2)c2ccccc21 (configuration not stated),117.6%
13,CCN(Cc1cccc(F)c1)c1ccc2nnnn2n1,20.24%
14,O=C(COc1cccnc1)N1CCCC(n2cccn2)C1 (configuration not stated),-8.892%
15,CN(C)S(=O)(=O)c1ccc(CN2CCCC2c2ccsc2)o1 (configuration not stated),153.1%
16,Cc1ccc(CNC(=O)C2CCN(C(=O)C(C)C)CC2)n1C,-14.75%
17,Cc1ccccc1-n1ccnc1S(=O)(=O)Cc1nsc(N(C)C)n1,22.74%
18,CCCc1nc(C)cc(N2CCC3(CCC(=O)N(CCO)C3)CC2)n1,3.34%
19,O=c1[nH]nc2c(S(=O)(=O)N3CCOCC3)cccn12,153.4%
20,Cn1ncc2c(N3CCN(C(N)=O)CC3)nc(C3CCCC3)nc21,2.978%
21,CCCc1nc(C)c(C(=O)NC2CCN(C3CC3)C2)s1 (configuration not stated),4.49%
22,CC1=C[C@@H](CN2CCCC2)[C@H](C(C)C)C[C@H]1Cc1nnc(C)o1,-4.134%
23,Cc1cc(CCC2CN(CC3(O)CCCCC3)CCO2)ncn1 (configuration not stated),116.4%

row,Structure (SMILES),Percent Effect
1,CCCc1cc(C(=O)N2CCC3(CCCN(CCOC)C3=O)C2)cs1 (configuration not stated),13.33%
2,CS(=O)(=O)N1CCN(CC(O)COc2ccc(F)cc2)CC1 (configuration not stated),-6.942%
3,CC(C)Cn1cncc1CNC1CCSC1 (configuration not stated),0.928%
4,O=C(O)C(F)(F)F.O=C(c1ccco1)N1C[C@@H]2[C@@H](C1)OCC(=O)N2Cc1cccnc1,-32.49%
5,O=C(Cc1ccsc1)N1C[C@H]2CCC[C@@]2(COCc2ccccn2)C1,101.3%
6,CC(O)CCN(C)S(=O)(=O)Cc1ccc(Cl)c(Cl)c1 (configuration not stated),3.883%
7,CN1CCC2(CCCN(c3nccc(C(F)(F)F)n3)C2)CC1.O=C(O)C(F)(F)F,-32.78%
8,Cn1ccnc1-c1nccn1C[C@@H]1CCCN2CCCC[C@H]12,-12.88%
9,CNC(=O)[C@H]1C[C@H]2OCC[C@H]2N(Cc2ccc(F)cc2)C1.O=C(O)C(F)(F)F,-9.122%
10,Cc1csc(N2CCN(CC(=O)Nc3nncs3)CC2C)n1 (configuration not stated),1.073%
11,Cl.Cn1cccc1C(=O)N1CCc2c(CNS(C)(=O)=O)cncc2C1,99.59%
12,CC(C)(C)c1cnc(CN2C(=O)CC3(CCSC3)C2=O)o1 (configuration not stated),-9.013%
13,CNc1cncc(C2CCN(C(=O)c3cnco3)CC2)n1,87.6%
14,CN1C(=O)CC(C(=O)O)C12CCN(Cc1ccc(F)cc1Cl)CC2 (configuration not stated),0.7528%
15,Oc1ccccc1CN1CCCCCC1c1cccs1 (configuration not stated),93%
16,COc1cccc(CN2CCN(Cc3ccc4nonc4c3)CC2=O)c1,-14.94%
17,COc1c(CNC2CCC(O)CC2)c(C(C)C)nn1C (configuration not stated),106.7%
18,O=C(CCCNCc1ccc(Cl)c2cccnc12)NC1CC1,-3.748%
19,CN(CC1CC1)S(=O)(=O)c1ccc(C(F)(F)F)cc1C#N,-1.577%
20,O=C(CNCCn1cccn1)NCC1(c2ccccc2)CCCC1,152.5%
21,O=C(CN1CCCc2c(F)cc(Br)cc21)N1CCCC1,-2.164%
22,C1CCC(NCCN2CCOCC2)C1,-5.882%
23,c1cncc(-c2nc(C3CC3)ncc2-c2ccnc(N3CCCC3)n2)c1,90.28%

row,Structure (SMILES),Percent Effect
1,CCOC(=O)C1CCN(CCCc2nnnn2-c2ccccc2)CC1,10.8%
2,Cc1ncsc1CN1CC[C@H]2OCC[C@@]2(C(=O)NCC2CC2)C1,4.364%
3,CCc1nc(CN2CCCN(C(=O)COC)CC2)cs1,6.894%
4,CC(NC(=O)N(C)Cc1cccc(OC(F)F)c1)c1nncn1C (configuration not stated),-22.06%
5,Cc1csc(N(C)C(=O)C(c2c(F)cccc2Cl)N(C)C)n1 (configuration not stated),1.249%
6,CSc1nc2cc(C)n(CC(=O)NC(C)C)c2c(=O)n1CC(C)C,0.5328%
7,Cc1nc(CN2CC3(CCN(c4ncc(F)cn4)C3)CC2=O)cs1.O=C(O)C(F)(F)F (configuration not stated),22.92%
8,CS(=O)(=O)N1CCCC(c2cncc(Nc3ccccn3)n2)C1 (configuration not stated),103.2%
9,COCc1ccccc1C(=O)OCc1noc(C)n1,97.59%
10,Cc1ncsc1CN1CC[C@H]2OCC[C@@]2(C(=O)N2CCCO2)C1,-1.32%
11,COc1ccc(CN(C)C2CCN(S(C)(=O)=O)CC2)c2cccnc12,1.454%
12,CNC(=O)C(C)(C)N(C)C(=O)c1cc(COc2ccccc2OC)[nH]n1,-2.904%
13,O=C(O)C(F)(F)F.c1coc(CN2CCO[C@H]3[C@H](OCC4CCCC4)CC[C@@H]32)c1,101%
14,Cc1nn(C)cc1CN(C)Cc1cc2c(cc1OC(F)F)OCO2,5.231%
15,CC(=O)N(Cc1noc(C)n1)C1CCN(Cc2ccon2)C1 (configuration not stated),2.71%
16,CNS(=O)(=O)c1cccc(C(C)NCc2ccco2)c1 (configuration not stated),-0.2197%
17,Cn1cc(N2CCCC(Nc3ccc4c(c3)CCC(=O)N4)C2=O)cn1 (configuration not stated),-0.6283%
18,CCc1n[nH]c(C2CN(C(=O)c3ccsc3)CCO2)n1 (configuration not stated),-7.314%
19,Cc1nc(CN2CCc3ncnc(-c4cccnc4)c3CC2)cs1.O=C(O)C(F)(F)F.O=C(O)C(F)(F)F,101.9%
20,Cc1ccc(C(=O)NCCNS(C)(=O)=O)c(=O)[nH]1,2.203%
21,Cc1ccoc1C(=O)N1CCNCC1C(=O)NCc1ccncc1 (configuration not stated),-11.73%
